PMC7862700, “An all-to-all approach to the identification of sequence-specific readers for epigenetic DNA modifications on cytosine”

Tests used:
Test in all cases: DAPPL (digital affinity profiling via proximity ligation, sequencing); 10 mM Tris-HCl pH 7.5, 50 mM NaCl, 1 mM DTT, 4% glycerol, room temperature, 30 min; GST-TFs on glutathione beads, 16-mer random dsDNA library, 0.1% formaldehyde crosslink after washing; high values mean tight binding
Conditions in all cases: protein: recombinant; tags: N-terminal GST; dsDNA, one strand shown
FLI1 = molecular target: T1, FLI1 (Homo sapiens, UniProt Q01543 1-452)
T1 sequence: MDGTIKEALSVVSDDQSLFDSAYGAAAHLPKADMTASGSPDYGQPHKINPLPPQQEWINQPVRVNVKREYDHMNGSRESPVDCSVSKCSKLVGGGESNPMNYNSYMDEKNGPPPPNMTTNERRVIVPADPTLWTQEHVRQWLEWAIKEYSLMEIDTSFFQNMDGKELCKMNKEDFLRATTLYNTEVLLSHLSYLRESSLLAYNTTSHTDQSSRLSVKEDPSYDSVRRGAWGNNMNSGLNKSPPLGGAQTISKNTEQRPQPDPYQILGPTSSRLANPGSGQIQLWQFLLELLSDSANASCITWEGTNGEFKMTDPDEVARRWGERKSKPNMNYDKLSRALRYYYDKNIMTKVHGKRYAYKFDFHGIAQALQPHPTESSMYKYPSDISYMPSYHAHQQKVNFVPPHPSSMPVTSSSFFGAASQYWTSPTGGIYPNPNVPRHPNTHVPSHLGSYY
In short: (§1)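 Pools of DNA-barcoded human transcription factors, expressed in yeast as GST fusions on glutathione beads and combined with a tag-only sample, were incubated with 200 nmole of a 16-mer random double-stranded DNA library. Incubation took 30 min at room temperature in Tris/NaCl/DTT/glycerol buffer and was followed by washing, 0.1% formaldehyde crosslinking, proximity ligation (BsaI/T4 ligase, 1 h, 37 °C), PCR amplification and sequencing on an Illumina NextSeq500. Binding signal is the ratio of a hexamer's read frequency for a factor to its frequency for the tag-only sample.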

ELK1 = molecular target: T2, ELK1 (Homo sapiens, UniProt P19419 1-428)
T2 sequence: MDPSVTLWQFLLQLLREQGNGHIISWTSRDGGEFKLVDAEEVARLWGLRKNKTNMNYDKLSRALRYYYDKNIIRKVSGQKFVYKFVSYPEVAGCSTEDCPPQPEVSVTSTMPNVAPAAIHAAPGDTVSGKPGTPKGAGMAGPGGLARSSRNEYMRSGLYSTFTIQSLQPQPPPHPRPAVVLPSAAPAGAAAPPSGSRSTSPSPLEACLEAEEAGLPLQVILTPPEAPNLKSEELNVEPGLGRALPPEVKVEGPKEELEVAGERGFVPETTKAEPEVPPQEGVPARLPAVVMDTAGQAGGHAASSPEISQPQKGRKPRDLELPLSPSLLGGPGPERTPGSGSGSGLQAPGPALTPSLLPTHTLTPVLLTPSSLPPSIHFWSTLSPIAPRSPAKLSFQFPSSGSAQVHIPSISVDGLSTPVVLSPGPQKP
In short: as §1

GABPA = molecular target: T3, GABPA (Homo sapiens, UniProt Q06546 1-454)
T3 sequence: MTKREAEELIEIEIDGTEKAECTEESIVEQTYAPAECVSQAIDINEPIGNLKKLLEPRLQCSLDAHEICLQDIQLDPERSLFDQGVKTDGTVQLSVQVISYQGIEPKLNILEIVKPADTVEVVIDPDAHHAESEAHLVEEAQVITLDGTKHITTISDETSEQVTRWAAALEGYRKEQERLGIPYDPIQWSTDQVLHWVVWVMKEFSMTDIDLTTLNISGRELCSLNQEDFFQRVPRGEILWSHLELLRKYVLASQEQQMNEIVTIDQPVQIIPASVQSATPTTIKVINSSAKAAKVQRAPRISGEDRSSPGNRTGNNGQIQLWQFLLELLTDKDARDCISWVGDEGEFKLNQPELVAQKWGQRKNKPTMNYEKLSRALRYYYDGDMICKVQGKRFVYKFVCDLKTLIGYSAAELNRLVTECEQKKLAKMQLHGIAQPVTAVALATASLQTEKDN
In short: as §1

ERG = molecular target: T4, ERG (Homo sapiens, UniProt P11308 1-479)
T4 sequence: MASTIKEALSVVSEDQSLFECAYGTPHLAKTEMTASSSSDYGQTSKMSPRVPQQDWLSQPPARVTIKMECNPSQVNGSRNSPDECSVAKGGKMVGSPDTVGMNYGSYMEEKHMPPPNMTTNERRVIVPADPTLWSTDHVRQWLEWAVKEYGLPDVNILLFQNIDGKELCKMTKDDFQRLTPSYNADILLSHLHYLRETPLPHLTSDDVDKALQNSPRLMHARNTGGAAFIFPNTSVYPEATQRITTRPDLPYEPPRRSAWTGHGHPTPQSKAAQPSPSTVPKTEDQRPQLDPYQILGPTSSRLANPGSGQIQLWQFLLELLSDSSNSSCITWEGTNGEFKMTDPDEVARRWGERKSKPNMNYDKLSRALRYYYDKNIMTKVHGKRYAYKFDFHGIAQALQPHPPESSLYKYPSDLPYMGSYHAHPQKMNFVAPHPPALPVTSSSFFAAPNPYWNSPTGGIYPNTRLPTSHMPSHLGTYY
In short: as §1

ELF1 = ELF1 (Homo sapiens, UniProt P32519 1-619)
In short: as §1

EHF = molecular target: T5, EHF (Homo sapiens, UniProt Q9NZC4 1-300)
T5 sequence: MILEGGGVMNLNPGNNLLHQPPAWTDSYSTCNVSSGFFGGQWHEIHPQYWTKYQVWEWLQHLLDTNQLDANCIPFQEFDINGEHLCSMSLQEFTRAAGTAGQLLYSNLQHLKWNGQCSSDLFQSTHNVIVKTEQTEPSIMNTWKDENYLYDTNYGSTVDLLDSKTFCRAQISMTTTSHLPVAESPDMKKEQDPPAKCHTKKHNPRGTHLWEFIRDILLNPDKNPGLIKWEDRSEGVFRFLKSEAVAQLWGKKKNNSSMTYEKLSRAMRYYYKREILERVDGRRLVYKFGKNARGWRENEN
In short: as §1

SPI1 = SPI1 (Homo sapiens, UniProt P17947 1-270)
In short: as §1

SPIB = SPIB (Homo sapiens, UniProt Q01892 1-262)
In short: as §1

ELK3 = molecular target: T6, ELK3 (Homo sapiens, UniProt P41970 1-407)
T6 sequence: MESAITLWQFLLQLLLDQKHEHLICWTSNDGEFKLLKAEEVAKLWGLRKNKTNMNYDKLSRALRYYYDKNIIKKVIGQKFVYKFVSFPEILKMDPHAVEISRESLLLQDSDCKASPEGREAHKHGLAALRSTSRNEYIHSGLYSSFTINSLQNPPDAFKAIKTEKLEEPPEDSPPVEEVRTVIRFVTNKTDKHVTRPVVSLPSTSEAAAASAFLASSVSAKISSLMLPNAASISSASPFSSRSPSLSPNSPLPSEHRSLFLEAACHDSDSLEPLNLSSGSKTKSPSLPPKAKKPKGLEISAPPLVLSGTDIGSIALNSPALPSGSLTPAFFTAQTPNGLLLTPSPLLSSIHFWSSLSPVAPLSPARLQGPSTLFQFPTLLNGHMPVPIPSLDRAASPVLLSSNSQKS
In short: as §1

Chain of ELF1 (P32519 whole entry): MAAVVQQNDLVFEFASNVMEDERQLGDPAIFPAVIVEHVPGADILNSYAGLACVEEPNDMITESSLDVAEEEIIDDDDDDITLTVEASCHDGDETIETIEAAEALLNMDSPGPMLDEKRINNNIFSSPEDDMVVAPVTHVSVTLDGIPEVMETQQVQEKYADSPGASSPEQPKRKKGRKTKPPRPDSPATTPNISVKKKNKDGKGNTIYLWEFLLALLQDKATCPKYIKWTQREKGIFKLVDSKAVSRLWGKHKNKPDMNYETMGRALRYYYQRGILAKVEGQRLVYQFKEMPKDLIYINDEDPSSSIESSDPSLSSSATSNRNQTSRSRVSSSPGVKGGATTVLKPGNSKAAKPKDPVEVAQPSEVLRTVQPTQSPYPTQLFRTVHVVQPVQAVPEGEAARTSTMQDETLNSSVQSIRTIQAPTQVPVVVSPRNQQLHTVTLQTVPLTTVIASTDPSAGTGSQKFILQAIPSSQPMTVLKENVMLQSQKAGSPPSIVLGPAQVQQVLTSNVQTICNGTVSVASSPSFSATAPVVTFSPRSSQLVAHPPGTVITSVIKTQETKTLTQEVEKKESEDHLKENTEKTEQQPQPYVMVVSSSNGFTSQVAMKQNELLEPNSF
Chain of SPIB (Q01892 whole entry): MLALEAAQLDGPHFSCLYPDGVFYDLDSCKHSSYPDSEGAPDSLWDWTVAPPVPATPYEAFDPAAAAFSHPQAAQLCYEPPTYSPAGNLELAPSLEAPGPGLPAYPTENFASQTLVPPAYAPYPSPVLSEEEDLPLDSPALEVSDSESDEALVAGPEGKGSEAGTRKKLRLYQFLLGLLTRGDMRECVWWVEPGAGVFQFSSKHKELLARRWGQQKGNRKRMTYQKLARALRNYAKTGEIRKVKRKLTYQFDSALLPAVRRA

In the case of TCCGGT, the binding signal (FLI1) is reported as 3.61 fold enrichment (6-mer frequency, TF over GST control), the binding signal (ELK1) is reported as 3.83 fold enrichment (6-mer frequency, TF over GST control) and the binding signal (GABPA) is reported as 3.5 fold enrichment (6-mer frequency, TF over GST control). For the same sequence, the binding signal (ERG) was 4.63 fold enrichment (6-mer frequency, TF over GST control), the binding signal (ELF1) was 3.46 fold enrichment (6-mer frequency, TF over GST control) and the binding signal (EHF) was 3.67 fold enrichment (6-mer frequency, TF over GST control). The binding signal (SPI1) was 3.58 fold enrichment (6-mer frequency, TF over GST control), the binding signal (SPIB) was 3.58 fold enrichment (6-mer frequency, TF over GST control) and the binding signal (ELK3) was 4.4 fold enrichment (6-mer frequency, TF over GST control).
